Data reported in ChEMBL document CHEMBL1157539, “Thousands of chemical starting points for antimalarial lead identification” (Nature, 2010).

Legend:
Assay type in all cases: functional
Plasmodium falciparum [1] = experiment: GSK_TCMDC: Inhibition of Plasmodium falciparum 3D7 in whole red blood cells, using parasite LDH activity as an index of growth. Test compounds present at 2uM
Plasmodium falciparum [2] = experiment: GSK_TCMDC: Inhibition of Plasmodium falciparum Dd2 in whole red blood cells, using parasite LDH activity as an index of growth. Test compounds present at 2uM
HepG2 = experiment: GSK_TCMDC: Percent inhibition of human HepG2 cell line. Test compounds present at 10uM.

| Compound | Inhibition (Plasmodium falciparum [1]) | Inhibition (Plasmodium falciparum [2]) | Inhibition (HepG2) |
| --- | --- | --- | --- |
| CC1CCCCC1N(C)C1CCN(CCCNC(=O)C=Cc2ccccc2Cl)CC1 (stereo not drawn) | 100% | 14% | 30% |
| COc1ccc(-c2csc3nc(C)nc(Cl)c23)cc1OC | 97% | 95% | 0% |
| O=c1cc(NCCCNCc2cc(C(F)(F)F)ccc2F)[nH]c2ccccc12 | 94% | 43% | 0% |
| O=C(Nc1cc(C(F)(F)F)cc(C(F)(F)F)c1)Nc1ccc(Cl)c(Cl)c1 | 100% | 100% | 58% |
| O=C(Nc1cccc(CN2CCN(Cc3ccc(O)cc3)CC2)c1)c1ccc(-c2ccccc2)cc1.O=C(O)C(F)(F)F | 100% | 67% | 40% |
| Cc1ccc(Cn2cnc3cc(C(=O)Nc4ccc(-c5cccc(CN(C)C)c5)cc4)ccc3c2=O)o1 | 99% | 39% | 22% |
| O=C(Nc1ccc(F)cc1)NC1CCN(CCCCCNC(=O)C2CC2c2ccc(Cl)c(Cl)c2)CC1 (stereo not drawn) | 100% | 20% | 46% |
| CCOc1cc(C)ccc1N1CCN(CCCCNC(=O)c2ccc(NC(=O)c3ccc(Cl)cc3)cc2)CC1.Cl | 100% | 46% | 19% |
| COc1ccccc1COc1c(C)nc(N)nc1N.Cl | 98% | 1% | 32% |
| CC(C)N1CCN(c2ccc(OCCCCN3CCN(c4cccc(Cl)c4Cl)CC3)c(C(F)(F)F)c2)CC1.Cl | 100% | 28% | 64% |
| COc1ccc2ncc(F)c(CCN3CCC(NCc4cc5c(cn4)OCCS5)CC3)c2c1.Cl | 89% | 40% | 4% |
| O=C(Nc1ccc(N2CCN(Cc3ccccc3Cl)CC2)cc1)c1ccc([N+](=O)[O-])o1 | 91% | 67% | 100% |
| CC(C)C[C@H](NC(=O)c1cc2ccccc2s1)C(=O)N[C@H]1CCN(Cc2ccc(OC[C@@H]3CCCN3C)c3ccccc23)C1.O=C(O)C(F)(F)F | 100% | 93% | 69% |
| O=[N+]([O-])c1cccc(NC(=S)N2CCCN(Cc3ccc(Cl)cc3Cl)CC2)c1 | 94% | 50% | 3% |
| COCc1ccc(CN2CCC(C(=O)Nc3ccc(-c4nc5ccccc5[nH]4)cc3)CC2)o1 | 97% | 13% | 13% |
| CN1CCCN(Cc2ccc(-c3cccc(NC(=O)c4cccc(F)c4)c3)cc2)CC1.O=C(O)C(F)(F)F | 91% | 12% | 28% |
| CCCNCc1ccc(-c2ccc(CN(C(=O)c3nn(-c4ccccc4)nc3C)C3CC3)cc2)nc1.O=C(O)C(F)(F)F | 100% | 0% | 23% |
| NC1CCCN(Cc2ccc(-c3ccc(-c4nc5cc(F)ccc5[nH]4)s3)cc2)C1.O=C(O)C(F)(F)F (stereo not drawn) | 100% | 98% | 40% |
| O=C(O)C(F)(F)F.O=C1OC2(CN1CC1CCN(Cc3ccc(O)cc3Cl)C1)c1ccccc1-c1ccccc12 (stereo not drawn) | 84% | 84% | 16% |
| COc1ccc(C2C(C(=O)Nc3ccc4c(c3)OCO4)c3cc(OC)c(OC)cc3C(=O)N2C)cc1 (stereo not drawn) | 89% | 54% | 12% |
| O=C(Cn1c(CCc2cccc(F)c2F)nc(=O)c2cccnc21)N(Cc1ccc(-c2ccc(C(F)(F)F)cc2)cc1)C1CCN(C2CCOCC2)CC1.O=C(O)C(O)C(O)C(=O)O | 94% | 67% | 100% |
| Cc1cc(O)nc(NC(=N)NOCc2ccccc2)n1 | 100% | 1% | 0% |
| COc1ccc(F)cc1-c1cccc(CNC2CCN(CC3Cn4c(=O)ccc5ccc(F)c3c54)CC2)c1.O=C(O)C(F)(F)F (stereo not drawn) | 100% | 27% | 46% |
| COc1ccc(S(=O)(=O)N(c2cc(Br)cc3c2OCC3)S(=O)(=O)c2ccc(OC)c(N3CCN(C)CC3)c2)cc1N1CCN(C)CC1 | 81% | 98% | 67% |
| CS(=O)(=O)c1ccc(CNCc2ccc(-c3cccc(-c4nc5cc(C(F)(F)F)ccc5[nH]4)c3)cc2)cc1.O=C(O)C(F)(F)F | 100% | 100% | 54% |
| CCN(CC)CCN(Cc1ccc(-c2ccc(C(F)(F)F)cc2)cc1)C(=O)Cn1c(/C=C/c2ccco2)nc(=O)c2ccccc21.O=C(O)C(O)C(O)C(=O)O | 94% | 86% | 28% |
